# Screening data: PubChem, National Center for Advancing Translational Sciences (NCATS)
# BAZ2B block – BAZ2B (human) inhibition. Q9UIF8. AlphaScreen BAZ2B-H3K14Ac peptide displacement. Potency, µM (doses to about 114 µM), inactives show at the top dose activity change, negative = inhibition, most hits filed as inhibitors. 4.4% of 360,000 active; further: on the % scale 0 is the no-effect control and ±100 the full control effect; nearly all actives have a fitted effect of over 60% in size
#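 Compounds, titrated to a top concentration of 110 uM, were incubated 30 min at room temperature with preformed BAZ2B/acetyl-K14 H3 peptide complex (50 nM each). Proximity signal was measured by AlphaScreen after 20 min with beads.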
# L3MBTL1 block – inhibitors of human L3MBTL1 | 0.66% of 230,000 active | AlphaScreen L3MBTL1–H3K9me1 peptide binding | Q9Y468 | Potency, µM (highest dose often 57.1 µM), for inactives: at the top dose activity, negative = inhibition, hits mostly inhibitors; further: on the % scale 0 is the no-effect control and ±100 the full control effect; nearly all actives have a fitted effect of over 60% in size
#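 L3MBTL1 (50 nM) pre-complexed 30 min with biotinylated H3(1-15)K9me1 peptide (75 nM), then compounds added for 30 min at room temperature; AlphaScreen streptavidin donor/nickel chelate acceptor beads (10 ug/mL final) read after 30 min dark incubation.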
# JMJD2A Tudor – blocks the human JMJD2A Tudor domain; Potency, µM (series often up to 114 µM), inactives show at the top dose activity change, negative = inhibition, usual class: inhibitors; 4.4% of 390,000 active; AlphaScreen JMJD2A-Tudor / H3K4me3 peptide binding; AID 504339; further: on the % scale 0 is the no-effect control and ±100 the full control effect; nearly all actives have a fitted effect of over 50% in size
# HP1b binding inh – blocks HP1-beta chromodomain binding to methylated histone tails. Potency, µM (doses to about 114 µM), for the others: top-dose activity change, negative = inhibition, hits mostly inhibitors. AID 540317. P83916. 0.56% of 390,000 active. AlphaScreen HP1-beta / biotin-H3K9me3 peptide binding; further: nearly all actives have a fitted effect of over 70% in size
# Target sequence (P83916 whole entry, looked up): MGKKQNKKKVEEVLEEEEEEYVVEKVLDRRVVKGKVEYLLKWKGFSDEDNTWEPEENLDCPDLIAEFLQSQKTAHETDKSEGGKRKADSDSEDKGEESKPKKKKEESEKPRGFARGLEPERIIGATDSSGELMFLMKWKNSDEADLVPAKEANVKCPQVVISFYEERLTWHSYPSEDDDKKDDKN
#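 AlphaScreen: HP1-beta (50 nM) preformed 30 min with biotin-H3(1-18)K9me3 peptide (50 nM) in PBS pH 7.4, 0.01% Tween-20. Compound added for 30 min at RT, then streptavidin donor/nickel chelate acceptor beads (10 ug/mL) for 30 min.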
# GLS inhibitor – blocks human kidney-isoform glutaminase activity. Potency, µM (highest dose often 45.5 µM), for inactives: at the highest dose activity change, negative = inhibition, hits mostly inhibitors. 0.21% of 410,000 active. O94925. GLS enzymatic activity, qHTS titration; further: on the % scale 0 is the no-effect control and ±100 the full control effect
#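 Glutamate formation by hKGA was monitored fluorometrically using coupled glutamate oxidase, HRP and Amplex Red. Substrate was added as 1 mM L-glutamine solution; incubation was 30 min at RT after an initial read.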
# G9a block – G9a (human) methyltransferase inhibition. Potency, µM (top dose mostly 102 µM), inactives show at the top dose activity, negative = inhibition, actives largely listed as inhibitors. Q96KQ7. 8.8% of 350,000 active. G9a H3K9 monomethylation, AlphaScreen, 2 h; further: on the % scale 0 is the no-effect control and ±100 the full control effect; nearly all actives have a fitted effect of over 75% in size
# Target sequence (Q96KQ7 913-1193 limits assumed): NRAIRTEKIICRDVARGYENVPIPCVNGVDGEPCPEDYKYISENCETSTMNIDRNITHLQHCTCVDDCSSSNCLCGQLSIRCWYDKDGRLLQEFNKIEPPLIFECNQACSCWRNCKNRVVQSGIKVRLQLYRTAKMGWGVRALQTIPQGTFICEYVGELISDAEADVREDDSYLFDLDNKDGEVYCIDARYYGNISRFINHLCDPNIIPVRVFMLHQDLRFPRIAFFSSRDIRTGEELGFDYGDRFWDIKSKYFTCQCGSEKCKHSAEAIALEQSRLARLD
#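 Signal arises when biotinylated H3K9 peptide, once monomethylated, bridges streptavidin donor and antibody-captured acceptor beads. Enzyme at 20 nM was preincubated 15 min with test compounds; peptide 500 nM and SAM 20 uM then reacted for 2 h.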
# * hit, by the source's call; ? = inconclusive; . = not tested or not shown; [ ] = remark or other dose. A selection: hits, their analogues and other compounds. The true share with any hit is near 10%. The call rests on the fitted dose curve; in most records, active means well fitted curve in the direction sought with a large enough effect; inconclusive means small, poorly fitted or top-dose-only effect, or another doubt; inactive means no such curve, though single readings can be large; an effect the other way counts as inactive or inconclusive. Potency means the concentration at half of the fitted maximal effect.
SMILES,BAZ2B block,L3MBTL1 block,JMJD2A Tudor,HP1b binding inh,GLS inhibitor,G9a block
Cc1cccc(Nc2nnc(SCC(=O)Nc3cccc(S(=O)(=O)N4CCCCC4)c3)s2)c1,-36.6%,-6.3%,?,-8.4%,11.1%,3.55µM*
CCOC(=O)c1oc2nc(C)c3c(c2c1N)CC(C)(C)OC3,-26.3%,-4.5%,15.8µM*,?,?,?
O=C(NCc1n[nH]c(=S)n1-c1ccccc1)c1ccc(S(=O)(=O)N2CCOCC2)cc1,-3.9%,-2.6%,7.08µM*,10.2%,5.0%,?
COc1ccc2nc(C)c(C(=O)OCCN(C)C)cc2c1,4.9%,-1.7%,.,.,.,50.1µM*
COc1ccc(CCNC(=O)Cc2c(C)c3cc4c(C)coc4cc3oc2=O)cc1OC,2.2%,.,?,34.5%,5.2%,3.3%[59 µM]
N#CCCCSc1ncccc1-c1nc2ccccc2[nH]1,3.0%,1.4%,-8.3%,42.2%,-3.8%,15.8µM*
O=C1C(=Cc2ccco2)CCC1=Cc1ccco1,.,.,3.16µM*,3.55µM*,72.7%,.
O=S(=O)(c1ccc(Br)s1)N1CCN(c2ccc(F)cc2)CC1,5.6%,.,-13.6%,-8.2%,7.6%,39.8µM*
CCOc1ccc(NC(=O)C(=O)NCC(c2cccnc2)N2CCc3ccccc32)cc1 (stereo not given),2.6%,.,1.3%,31.1%,3.9%,-9.6%[59 µM]
CCOC(=O)c1cnc[nH]c1=O,.,.,-3.5%,29.7%,2.5%,.
CCc1ccc(NC(=O)C(=O)NCC(c2ccc3c(c2)OCO3)N2CCN(C)CC2)cc1 (stereo not given),-19.6%,.,-23.5%,12.0%[57 µM],0.5%,-0.6%[59 µM]
CC(C)N1CCc2c(sc(NC(=O)c3ccc(S(=O)(=O)N4CCCCC4C)cc3)c2C(N)=O)C1 (stereo not given),50.1µM*,.,-20.3%,10.5%,14.1%,-19.2%
CCc1nnc(NC(=O)CSc2nnc(-c3ccccc3O)n2CC)s1,-6.1%,.,-13.5%,13.0%,-4.4%,?
NC(=O)c1cc(N2C(=O)C=CC2=O)ccc1Cl,?,4.1%,25.1µM*,?,-4.8%,1.26µM*
C=Cc1ccc(Cn2c(=O)n(-c3cccc(Cl)c3)c(=O)c3c4c(sc32)CN(C(C)=O)CC4)cc1,-26.0%,.,-15.6%,21.5%,0.8%,?
CCOc1ccc(NC(=O)CN(C)C(=O)c2ccc(N3CCCCC3)c([N+](=O)[O-])c2)cc1OCC,?,-3.4%,?,-31.9%,-2.5%,50.1µM*
OC(CNCc1ccncc1)c1ccccc1 (stereo not given),4.3%,8.0%,?,-12.8%,4.7%,21.9%[59 µM]
Cc1cc(Nc2ccccc2F)n2nc(Cc3ccc(Cl)cc3)nc2n1,-0.9%,.,-22.0%,21.6%,2.8%,11.2%[59 µM]
COc1ccc(N/N=C(/C#N)S(=O)(=O)c2nsc(C)c2C#N)cc1,?,.,?,-10.8%,37.3%,?
CCCC1=Nc2cc(C(=O)NC3CCCCC3)ccc2Sc2ccc(C)cc21,-11.6%,.,-22.0%,6.7%,-1.0%,2.1%[59 µM]
Cc1ccc(-c2cc(C(=O)Nc3ccccc3C)c3ccccc3n2)o1,-4.4%,?,79.4µM*,-23.4%,-26.3%,1.78µM*
N#Cc1ccc(OCC(=O)Nc2ccc3[nH]c(=O)[nH]c3c2)cc1,4.3%,5.3%,-11.2%,0.1%,5.6%,-6.5%
CCCCN(CCCNC(=O)CN1N=C(c2ccc(C)cc2)CCC1=O)c1ccccc1,20µM*,.,39.8µM*,?,14.9%,14.1µM*
CC(C)=CC(=O)OCc1csc(CC(=O)Nc2ccccc2C)n1,-2.8%,.,-13.6%,62.8%,-9.8%,-7.3%
COc1ccc(CCNC(=O)Cn2c(=O)n(-c3cc(OC)c(OC)c(OC)c3)c(=O)c3ccccc32)cc1OC,3.3%,.,-14.3%,6.2%,11.5%,-7.6%[59 µM]
